Data on 21 compounds can be found in PubChem BioAssay AID504904 (The Scripps Research Institute Molecular Screening Center, 2011).

Some of the results follow. Values without a mark were called inactive. Calls of active or inactive are those of the source. No stated cut-off is given here; in the data, active means activation above about 18%; inactive means the rest.

Sequence of Mu-type opioid receptor (Homo sapiens) + Delta-type opioid receptor (Homo sapiens) (P35372 whole entry, looked up): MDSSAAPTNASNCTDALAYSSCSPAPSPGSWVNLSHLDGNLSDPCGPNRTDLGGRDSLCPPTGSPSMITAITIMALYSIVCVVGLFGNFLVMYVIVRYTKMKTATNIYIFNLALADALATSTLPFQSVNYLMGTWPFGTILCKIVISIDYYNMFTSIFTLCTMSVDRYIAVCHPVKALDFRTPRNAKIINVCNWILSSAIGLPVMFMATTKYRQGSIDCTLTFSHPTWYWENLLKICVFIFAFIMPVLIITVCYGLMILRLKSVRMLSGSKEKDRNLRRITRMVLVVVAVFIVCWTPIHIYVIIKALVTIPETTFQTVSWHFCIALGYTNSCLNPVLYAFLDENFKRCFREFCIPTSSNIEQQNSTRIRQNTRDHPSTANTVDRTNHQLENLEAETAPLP
Sequence of Mu-type opioid receptor (Homo sapiens) + Delta-type opioid receptor (Homo sapiens) (P41143 whole entry, looked up): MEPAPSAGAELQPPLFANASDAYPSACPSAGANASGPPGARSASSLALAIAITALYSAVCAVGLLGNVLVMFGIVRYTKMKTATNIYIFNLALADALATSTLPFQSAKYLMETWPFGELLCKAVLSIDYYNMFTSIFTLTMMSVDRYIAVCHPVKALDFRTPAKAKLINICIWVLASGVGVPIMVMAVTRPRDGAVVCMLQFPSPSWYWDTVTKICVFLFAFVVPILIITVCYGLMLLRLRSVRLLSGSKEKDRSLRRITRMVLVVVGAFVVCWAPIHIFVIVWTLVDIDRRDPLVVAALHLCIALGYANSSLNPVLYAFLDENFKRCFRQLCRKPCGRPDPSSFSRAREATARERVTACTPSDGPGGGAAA

This experiment has as its target Mu-type opioid receptor (Homo sapiens) + Delta-type opioid receptor (Homo sapiens) (UniProt P35372+P41143). Put plainly: OPRM1-OPRD1 heterodimer formation agonism – cell-based, luminescence, confirmation (AID 504904).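 Further: 0% = vehicle-treated cells and 100% = reference agonist.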 The note with it: cells, MOR-DOR heterodimerization, luminescence complementation; at 9.3 µM; active compounds read high.
With `O=C1N/C(=C/c2cccs2)C(=O)N1Cc1ccc(F)cc1`, the activation was 35% (active).

For the compound `Cc1ccc(CN(C(=O)c2sc3ccccc3c2Cl)C2CCS(=O)(=O)C2)cc1` (stereo unspecified), the activation was 24.1% (active). In the case of `CN1C(CC(=O)Nc2ccc(Br)cc2)c2ccccc2CC1(C)C` (stereo unspecified) it was 89.7% (active); in that of `CN1CCN(c2ccc([N+](=O)[O-])c(Sc3nc4ccccc4[nH]3)c2)CC1`, 1.22%. On to `Cc1ccc(S(=O)(=O)N(CC(=O)Nc2cccnc2)c2ccc(Br)cc2)cc1`, for which the activation is 20.6% (active).

Regarding `Cc1ccc(O)c(NC(=S)NC(=O)COc2ccc(Br)cc2)c1`, the activation was 2.92%. The value for `O=C(NCc1cn2ccsc2n1)Nc1ccc(Cl)cc1` was 7.03%; that for `CN(C)C(CNC(=O)c1ccc(S(=O)(=O)NCc2ccco2)cc1)c1ccccc1` (stereo unspecified) was 16.7%; that for `COC(=O)c1ccc(C23CC4(C2)[C@H](CN(Cc2cccnc2)[C@@H]4c2ccccc2)C3c2ccc(Cl)nc2)cc1` (stereo partly specified) was 17.2%. Regarding `COc1ccc(C(CNCC(=O)Nc2ccccc2F)N(C)C)cc1` (stereo unspecified), the activation is 145% (active). The value for `CCc1ccc(C(CNc2nc(C(F)(F)F)nc3ccccc23)N(C)C)cc1` (stereo unspecified) was 42.4% (active); that for `Clc1ccc(COn2c(-c3ccc(Cl)cc3Cl)nc3ncccc32)cc1` was 2.83%; that for `N#CC(C(=O)c1ccc(S(=O)(=O)N2CCCCCC2)cc1)c1nc2ccccc2[nH]1` (stereo unspecified) was 6.41%. The value for `CN(C)C(CNC(=O)Cc1ccc([N+](=O)[O-])cc1)c1ccccc1` (stereo unspecified) was 164% (active); that for `COCCCNc1nc2c(-c3cccc(C)c3)nnn2c2ccc(Cl)cc12` was 15.3%. The value for `CN(CC(=O)Nc1ccc(Cl)cc1)C(=O)c1ccc(COc2ccccc2)cc1` was 0.49%; that for `CN(C)C(CNC(=O)c1cc2ccccc2o1)c1ccccc1` (stereo unspecified) was 1.4%; that for `Cc1ccc(OCC(=O)Nc2ccc(NC(=O)c3cccs3)cc2)c(C)c1` was 421% (active). In the case of `Cc1ccc(CNC(=O)CC(NC(=O)c2ccccc2)c2ccccc2)cc1` (stereo unspecified), the activation was -2.24%. As to `COc1ccccc1C(CNC(=O)c1ccc(C)c(S(=O)(=O)N2CCCCC2)c1)N(C)C` (stereo unspecified), the activation was 3.98%.

Turning to `O=C(NC1=CC(=O)c2ccccc2C1=O)c1ccccc1`, the activation was 7.9%.
